Drawing on PubChem BioAssay (NCI), this text covers growth for 40 molecules.

Each structure is given as a SMILES string. Several values for one entry are separate records, joined by “and”; a condition that tells them apart may be missing. Equal values may be shown once. The panel holds about 83,000 compounds, 20% with a hit somewhere; the sample as a whole holds those more often.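 The test compound was applied at a single concentration to cells in 96-well plates for 48 hours, and percent growth was recorded.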 A number with no mark means an inactive call. Activity calls are given as the source filed them. The calls were made as follows: active = growth percent below 10; inactive = the rest.

For this assay, the system named is MDA-MB-468 breast. The experiment in a line: NCI-60 one-dose screen, 48 h (100 = growth as untreated, 0 = no growth, -100 = all killed). The settings on record: 10 µM unless noted.
With `COc1ccc(C2CC(=O)c3c(nc4ccc(Cl)cc4c3N)C2)cc1` (stereo not given), the growth is 104%. Take `Cn1cc(Nc2nccc(-c3ccc(N4CCCC4)c(C#N)c3)n2)cn1`: the growth was 61.8%.

For `CCCCCCCCn1ccc2cc(NC(=O)Cn3cc(CN4CCCC4)nn3)ccc21`, the growth was 16.1%. The same measure for `COc1ccc2nc(NC(=O)c3cc(-c4ccc(F)cc4)n4nc(-c5ccccc5)cc4n3)sc2c1`: 103%. Under `O=C(Nc1ccccc1)Nc1ccc2cc3ccc(NC(=O)Nc4ccccc4)cc3nc2c1` stands -57.8% (active); under `OCc1cnccc1NCCCOc1ccccc1`, 94.4%. With `O=C(CCCCNC(=O)c1cc(=O)c(O)co1)Nc1ccccc1`, the growth was 35%. On to `O=C(/C=C/c1cn(-c2ccccc2)nc1-c1ccccc1)CCC(=O)NO`, for which the growth is 101%. Under `CCOP(=O)(O)OP(=O)(O)OCC` stands 107%; under `COc1ccc2sc3c(NCCO)nc4ccccc4c3c(=O)c2c1`, 109%.

For the molecule `Cc1cnc(/C=N\NC(N)=S)c2cccc(N)c12`, the growth is -27.7% (active). The same measure for `CCOC(=O)c1cnn2c(-c3ccc(Cl)cc3)nc(NCc3ccccc3)nc12`: 84.8%; for `CC/C(=N/NC(N)=O)c1ccccc1`: 103%. As to `CC1SC(c2ccc(Cl)cc2)N(CCc2cccs2)C1=O` (stereo not given), the growth was -38.4% (active). As for `Fc1ccc(Nc2nc3nonc3nc2Nc2ccc(F)cc2)cc1`, the growth was -4.42% (active). Under `CCOc1ccccc1NC(=O)CCC(=O)OC` stands 99.7%; under `CCN1C(=O)N(CC)C2C1NN=c1s/c(=C3\C(=O)N(CCc4ccccc4)c4ccccc43)c(=O)n12` (stereo not given), -11.3% (active); under `Cc1cc(=O)oc2c1ccc1oc(C(=O)c3ccccc3)c(C)c12`, 76.1%. With `Cc1cc(O)cc(-c2nn(C)cc2-c2cc(N3CCOCC3)nc(-c3cccnc3)n2)c1`, the growth was -3.22% (active). For the molecule `CC(/C=N/NC(=O)c1cc(-c2ccco2)[nH]n1)=C\c1ccccc1`, the growth was 117%. The same measure for `O=C1Nc2ccccc2C12C=C(c1ccccc1)Nc1c2c(-c2ccccc2)nn1-c1ccccc1` (stereo not given): 105%. The same measure for `Cc1nc(-c2ccccc2O)ccc1C(=O)N=Nc1c(O)[nH]c2ccc(Br)cc12`: 90.2%; for `O=C1OC(Oc2ccc(Br)cc2)(c2ccccc2)c2ccccc21` (stereo not given): 69.8% and 75.1%.

For the molecule `Fc1ccc(-c2nnc(-c3c(-c4ccc(F)cc4)nc4ccccn34)o2)cc1`, the growth is 92.5%. Consider `CCOC(=O)c1c(-c2ccc(Cl)cc2)c(C#N)c2c(C#N)c(N)nn2c1N`, for which the growth is 33.6%.

Regarding `C=CC(=O)N(C)[C@H]1C[C@H]2OC(C)(C1OC)n1c3ccccc3c3c4c(c5c6ccccc6n2c5c31)C(=O)NC4` (stereo not given in full), the growth is -52.4% (active).

Consider `COc1ccc(-c2nc3c(c(=O)n2C(C)=O)C(c2ccc(Cl)cc2)c2sc4c(Cl)cccc4c2O3)cc1` (stereo not given), for which the growth is 5.77% (active). Under `COc1ccc(-c2nc3sccn3c2/C=C/C(=O)c2c[nH]c3ccccc23)cc1` stands 62.6%; under `Cc1[nH]c(C(=O)Nc2ccccc2OC2CCNCC2)c(Cl)c1Cl`, 16.2%; under `O=c1c2cc(F)ccc2sc2c(NCCN3CCOCC3)nc3ccccc3c12`, 71.3%. For `CNC(=O)c1nn(C)c2c1C(C)(C)Cc1cnc(Nc3ccc(N4CCN(C)CC4)cc3)nc1-2`, the growth is -13.4% (active). Under `O=C1c2c(c3c4cccnc4[nH]c3c3ccc4ccccc4c23)C(=O)N1CCN1CCOCC1` stands 62.8%; under `COc1ccc(-c2cnnc3c(-c4cccc(C(F)(F)F)c4)cnn23)cc1`, 77.6%.

On to `COc1cc(/C=C/c2cc(/C=C/c3ccc(O)c(OC)c3)n(-c3ccccc3)c(=O)n2)ccc1O`, for which the growth was 63%. Under `O=C(CSc1nc(-c2ccc(Cl)cc2)cn1-c1ccc(Cl)cc1)c1ccc(Br)cc1` stands 81.3%; under `Cc1ccc2nc3c(nc2c1)-c1cccc2cccc-3c12`, 48.1%; under `O=C(/C=C\c1ccccc1)N1c2ccccc2CC1c1c[nH]c2ccccc12` (stereo not given), 80.6%. Regarding `O=S(=O)(NCCCNc1nccc(-c2c(-c3cccc(F)c3)nc3sccn23)n1)c1cccc(F)c1`, the growth is 33%. For `CCOc1ccc(C(=O)NCC(C)C)cc1`, the growth is 105%. The same measure for `O=c1onc(-c2ccccc2)c2ccccc12`: 108%.
